An excerpt weighted towards active compounds, which were near 4.6% of everything screened.
D1 PAM: Potentiators of Human D1 Dopamine Receptor: qHTS; D(1A) dopamine receptor (Homo sapiens), P21728; HEK293 TREx D1 cells, calcium flux, dopamine EC20 potentiation; potentiation, % at 10 µM; hit rate 0.036% among 360,000; AID 504651, 2011; in the data active = potentiation above about 30%
TRHR agonist: qHTS for Small Molecule Agonists and Allosteric Enhancers of Human TRH Receptor: Primary Screen for Agonists; Thyrotropin-releasing hormone receptor (Homo sapiens), P34981; activation, % at 2 µM; TRHR cells, calcium flux fluo-8, FDSS agonist mode; hit rate 0.18% among 360,000
Target sequence (P34981 whole entry, looked up): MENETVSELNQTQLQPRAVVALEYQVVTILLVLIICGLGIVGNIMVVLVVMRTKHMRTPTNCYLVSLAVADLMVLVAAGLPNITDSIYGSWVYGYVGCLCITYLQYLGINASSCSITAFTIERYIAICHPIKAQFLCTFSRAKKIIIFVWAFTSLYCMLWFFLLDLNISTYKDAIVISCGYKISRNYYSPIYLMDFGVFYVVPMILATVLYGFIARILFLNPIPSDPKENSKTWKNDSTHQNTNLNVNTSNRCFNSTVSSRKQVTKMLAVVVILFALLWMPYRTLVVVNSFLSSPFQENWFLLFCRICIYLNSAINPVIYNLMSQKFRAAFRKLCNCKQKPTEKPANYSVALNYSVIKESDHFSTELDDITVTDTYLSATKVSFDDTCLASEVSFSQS
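Read-out: compound-evoked intracellular calcium rise in TRHR cells, fluo-8 dye, kinetic FDSS fluorescence at 1 s/cycle following a 10-cycle baseline. Cells cultured overnight before dye loading (30 min–1.5 h, RT).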
D1 agonist: Allosteric Agonists of the Human D1 Dopamine Receptor: qHTS | D(1A) dopamine receptor (Homo sapiens), P21728 | HEK293 T-REx D1 cells, calcium flux, agonist mode | activation, % at 2 µM | hit rate 1% among 360,000 | AID 504660, 2011
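Agonism was scored from calcium flux recorded over 180 s (1 read/s) after pintool compound addition, following a 10-cycle baseline. Cells were inducible force-coupled HEK293 TREx D1, plated overnight at 30 C and loaded with no-wash calcium dye.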
TRHR enhancer: qHTS for Small Molecule Agonists and Allosteric Enhancers of Human TRH Receptor: Primary Screen for Enhancers | Thyrotropin-releasing hormone receptor (Homo sapiens), P34981 | TRHR cells, fluo-8 calcium fluorescence, EC20 TRH enhancement | enhancement, % at 2 µM | hit rate 0.66% among 360,000; in the data active = enhancement above about 30%
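Enhancer read-out: after compound pinning and an initial kinetic agonist-mode read, an EC20 of TRH (10 nM final) was injected and fluo-8 calcium signal (Ex 480/Em 530) followed at 1 s/cycle for 100 cycles in TRHR-expressing cells.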
D1 antag: Antagonist of Human D 1 Dopamine Receptor: qHTS; HEK293 TREx D1 cells, calcium flux, dopamine EC80; active compounds read low; hit rate 3.2% among 360,000; activity change, negative = inhibition, % at 10 µM; D(1A) dopamine receptor (Homo sapiens), P21728; AID 504652, 2011; in the data active = activity change below about -30%
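Using tetracycline-induced force-coupled D1 Hek293 cells and a calcium dye, signals were followed for 180 s after compound, then for 180 s after EC80 dopamine, to detect inhibitors.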
Each line names hits and unclear results; the compound was inactive in the other large screens. Rule as the data show it, unless noted: active = activation above about 30%; inactive = the rest.

CCCOc1ccc(-c2c(C(=O)N/N=C/c3ccc(C)cc3)nnn2-c2nonc2N)cc1	none
CCc1ccc2nc(N3CCC(C(=O)NCCC(C)C)CC3)sc2c1	none
CCCc1sc(N)nc1-c1ccc(C)cc1	D1 antag -59.7
CC(=O)c1nc2ccccc2n1S(=O)(=O)c1ccc(Cl)cc1	D1 antag -36.5
CN(CCc1nc2ccc(Cl)cc2[nH]1)Cc1nc(CC2CC2)no1	TRHR enhancer 35
CSc1cccc(NC(=S)Nc2cc(C)ccc2C)c1	D1 antag -40
COc1ccc(C(=O)NC2(C(F)(F)F)C(=O)NC(C)=C2C#N)cc1OC (stereo not given)	none
O=[N+]([O-])c1ccc(-c2ccc(/C=N/Nc3nc(N4CCCCC4)nc(N4CCCCC4)n3)o2)cc1	D1 agonist 46.8
Cc1cc(-c2ccc(C)c(S(=O)(=O)NCc3ccc(Br)cc3)c2)on1	none
Cc1cccc(-n2ncc3c(NCCN4CCOCC4)ncnc32)c1	none
CCOC(=O)c1cnc2ccccc2c1Nc1cccc(OC)c1	D1 antag -35
FC(F)(F)c1cccc(NC(=S)NC2CCCC2)c1	D1 antag -35.5
CSc1ccccc1NC(=O)c1c(Br)cnn1C	D1 antag -33
Cn1c(=O)c2sccc2n2c(CCCC(=O)Nc3ccc(Oc4ccccc4)cc3)nnc12	none
O=C(Cn1c(C(=O)NCC2CCCO2)cc2sccc21)c1ccccc1 (stereo not given)	D1 antag -50.4
O=C(N/N=C\c1ccc(-c2ccccc2[N+](=O)[O-])o1)C1COc2ccccc2O1 (stereo not given)	D1 antag -36
CCc1ccc(-c2cc(C)no2)cc1S(=O)(=O)NCCc1ccc(OC)c(OC)c1	D1 antag -36
Cc1cccc(-c2noc(-c3cc(C(C)C)[nH]n3)n2)c1	D1 agonist 42.0
CCN(CC(=O)Nc1ccc(NC(C)=O)cc1)C(=O)CCN1C(=O)C2CC=CCC2C1=O (stereo not given)	D1 antag -44
O=C(CNC(=O)c1ccc(Cl)cc1Cl)NCCCn1ccnc1	TRHR enhancer 31
Cc1nc2sccn2c(=O)c1S(=O)(=O)NCC1CCN(Cc2ccccc2Cl)CC1	D1 antag -66
CCc1cccc(C)c1NC(=O)Cn1c(=O)cc(C(F)(F)F)c2c(C)nn(C)c21	none
CCC1(C)N([O-])C(C)=C(c2ccccc2)[N+]1=O (stereo not given)	none
COc1ccc(-c2cc(C(=O)OCc3ccccn3)c3ccccc3n2)cc1	D1 antag -34
COc1cc(OC)c(NS(=O)(=O)c2c(C(=O)N3CCCCCC3)c(C)n(C)c2C)cc1Cl	none
Cc1ccccc1NC(=O)/C(C#N)=C/c1ccc(Cl)cc1Cl	none
O=S(=O)(NCC(c1cccnc1)N1CCN(c2ccc(F)cc2)CC1)c1ccc(F)cc1 (stereo not given)	none
Cc1cc(F)ccc1NC(=O)CCCN(C)S(=O)(=O)c1ccc(F)cc1	none
CC(=O)Nc1cc(C(=O)N2CCOCC2)ccc1S(=O)(=O)c1ccc(C)cc1	D1 antag -31.5
CC(C)CCNC(=O)c1ccccc1SCC(=O)NC1CCCCCCC1	none
CCOC(=O)C1=C(N)Oc2cc(C)[nH]c(=O)c2C1c1ccncc1 (stereo not given)	none
CCc1ccc(NC(=O)c2cc(CN3CCOCC3)on2)cc1	none
COc1cc(C(=O)O)ccc1OCc1c(C)noc1C	none (no result: D1 antag)
COc1cccc(CNC(=O)C(=O)Nc2ccc3nc4n(c(=O)c3c2)CCCCC4)c1	D1 antag -40
Cc1cccc(NC(=O)c2ccc3c(=O)n4c(nc3c2)CCCCC4)n1	D1 antag -36.8
CN(C)CCNC(=O)c1cc2c(s1)-c1ccc(Cl)cc1SC2	D1 antag -48
COc1ccc(C2CC(=O)N3CN(c4ccc(C)c(Cl)c4)CSC3=C2C#N)cc1 (stereo not given)	TRHR enhancer 31
Cc1ccc(CSc2nnc(C)c(=O)n2N)cc1	D1 antag -48.5
CC(C)(C)OC(=O)N1CCC(c2c(C(=O)NCCN3CCC(Cc4ccccc4)CC3)cnn2-c2ccccc2)CC1	D1 agonist 56
C=CCNC(=O)CC(=O)N/N=C/c1ccccc1F	TRHR enhancer 32
COc1ccc(N2CCN(C(CNC(=O)C(=O)NCCCN(C)C)c3cccnc3)CC2)cc1 (stereo not given)	D1 antag -35
C=Cc1cc2c(s1)c1cnn(Cc3ccccc3F)c(=O)c1n2C	none
NC(=O)c1cc(S(=O)(=O)Nc2cccc(F)c2)co1	D1 antag -45.8
C=C(C)c1cccc(C(C)(C)NC(=O)Nc2ccc(OC)nc2)c1	none
Cc1ccc(C)c(N2CCN(C(=O)CCc3c(C)nn(-c4ccc(N5CCCC5)nn4)c3C)CC2)c1	none
Cc1cc(N2CCN(C)CC2)nc2ccc(NC(=O)Nc3ccccc3Cl)cc12	none
Cc1ccc(SCc2c(C(=O)N/N=C/c3ccccc3)nnn2-c2nonc2N)cc1	none
O=S(=O)(Nc1ncccn1)c1ccc(NC(=S)Nc2ccc(Cl)cc2)cc1	none
COc1ccc(C(=O)NC2(C(F)(F)F)C(=O)NC(C)=C2C#N)cc1 (stereo not given)	TRHR enhancer 41
Cn1c(=O)oc2cc(S(=O)(=O)N3CCc4ccccc43)ccc21	D1 agonist 38
Cc1nn2c(=O)cc(COC(=O)c3ccc(NC(=O)COc4ccc(Cl)cc4)cc3)nc2s1	none
O=C(COC(=O)C1CC1)c1c[nH]c2ccccc12	none
O=C1CCN(CCc2ccccc2)CCN1CCSc1ccc(Br)cc1	none
CC12CCC(C(=O)Nc3nccs3)(OC1=O)C2(C)C (stereo not given)	D1 antag -31
Cc1ccc2c(c1)-c1c(cnn1CC(=O)O)CO2	none
Cc1ccc(Oc2nc3c(c(=O)n(Cc4ccccc4)c(=O)n3C)n2C)cc1C	none
COc1ccc(-c2ccc(CNc3ccc4[nH]c(=O)[nH]c4c3)o2)cc1Cl	D1 antag -52
CCn1cc(S(=O)(=O)c2ccccc2)c(=O)c2cc(F)c(F)cc21	TRHR enhancer 43
O=C(CCCN1C(=O)/C(=C\c2cccs2)SC1=S)Nc1ccc(C(=O)O)cc1	none
O=C1NN(c2ccccc2)C(=O)/C1=C\c1coc2ccc(O)cc2c1=O	D1 antag -69.7
